Assay outcomes: PubChem, Broad Institute
Pf Dd2 growth: P. falciparum Dd2 growth inhibition; SYBR Green, 72 h; stronger effect = lower value; activity change, % at 10 µM; actives 2.3% (n = 94,000); in the data active = activity change below about -80%
C diff HTS: inhibitors of Clostridium difficile growth. Clostridium difficile clinical isolate growth, OD600, 24 h; stronger effect = lower value. growth activity, negative = inhibition, % at 16 µg/mL (by protocol). AID 1259249. actives 0.25% (n = 86,000);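 active = mean growth activity at or below -80% and every replicate also at or below -80%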;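 note: 0% = DMSO wells and -100% = levofloxacin 16 µg/mL wells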
Active calls of the source: *; . = no result given; ! = not confirmed by another sample. Sampled rows, rich in hits. Any-hit rate of the full collection: about 2.3%.

SMILES	Pf Dd2 growth	C diff HTS
O=C(C1CCCC1)N1CC2(C1)[C@@H](c1ccccc1)[C@H](CO)N2CCC(F)(F)F	7.4	4.0
COc1cccc(S(=O)(=O)N2C[C@@H]3N[C@H](C2)C3c2ccc(-c3ccccc3OC)cc2)c1 (some centres not stated)	-34.2	11.2
C[C@H](CO)N1C[C@H](C)[C@@H](CN(C)Cc2ccc(-c3ccccc3)cc2)Oc2ccc(NC(=O)Nc3ccc4c(c3)OCO4)cc2CC1=O	-82.1*	79.0
CC(C)CC#Cc1ccc2c(c1)O[C@@H](CN(C)C(=O)C1CC1)[C@H](C)CN([C@@H](C)CO)S2(=O)=O	-56.7	.
COc1ccc(S(=O)(=O)N(C)C[C@@H]2OCCCC[C@H](C)Oc3ccc(NC(=O)Nc4ccc5c(c4)OCO5)cc3C(=O)N([C@H](C)CO)C[C@@H]2C)cc1	-81.1*	-5.6
C[C@@H]1CN([C@@H](C)CO)C(=O)c2cccc(NC(=O)c3cnccn3)c2O[C@@H]1CN(C)Cc1ccc(C(=O)Nc2ccccc2N)cc1	-92.1*	2.0
CN1c2ccc(-c3cccc(C#N)c3)cc2[C@H]2[C@H](CCN2S(=O)(=O)c2ccccc2F)[C@H]1CO	-95.1*	-2.1
Cc1ccc(S(=O)(=O)N(C)C[C@H]2OCCCC[C@@H](C)Oc3ccc(NC(=O)Nc4ccc(C(F)(F)F)cc4)cc3C(=O)N([C@@H](C)CO)C[C@H]2C)cc1	-53.6	-3.6
COc1ccc(S(=O)(=O)N(C)C[C@H]2Oc3ccc(N(C)C)cc3C(=O)N([C@H](C)CO)C[C@H]2C)cc1	-3.3	-3.4
COc1ccc(NC(=O)Nc2ccc3c(c2)C(=O)N([C@@H](C)CO)C[C@@H](C)[C@H](CN(C)S(=O)(=O)c2ccc(OC)cc2)OCCCC[C@@H](C)O3)cc1	-57.0	1.0
C[C@H]1CN([C@@H](C)CO)C(=O)Cc2cc(NC(=O)CCCCCC(=O)Nc3ccccc3N)ccc2O[C@H]1CN(C)Cc1ccc(Oc2ccccc2)cc1	-84.9*	-2.1
CO[C@H]1CN(C)C(=O)c2cc(NC(=O)Cc3ccccc3)ccc2OC[C@@H](C)N(CC2CC2)C[C@@H]1C	-5.2	0.5
C[C@@H]1CN([C@@H](C)CO)C(=O)c2cc(NC(=O)c3ccccc3)ccc2O[C@@H](C)CCCCO[C@H]1CN(C)Cc1ccccc1	-84.8*	3.3
CCCNC(=O)C[C@H]1C[C@H]2c3cc(NC(=O)c4ccc5c(c4)OCO5)ccc3O[C@H]2[C@H](CO)O1	-1.2	4.9
C[C@@H]1CN([C@@H](C)CO)C(=O)c2cc(NC(=O)NC3CCCCC3)ccc2O[C@H]1CN(C)S(=O)(=O)c1cn(C)cn1	5.2	-5.7
C[C@@H]1CN([C@@H](C)CO)C(=O)c2cc(NC(=O)Nc3cccc4ccccc34)ccc2O[C@@H](C)CCCCO[C@@H]1CN(C)S(=O)(=O)c1cn(C)cn1	-90.5*	7.9
O=C(Nc1ccc(F)cc1)N[C@H]1CC[C@@H](CCn2cc(-c3ccccc3F)nn2)O[C@H]1CO	.	-0.7
COc1ccc(S(=O)(=O)N(C)C[C@H]2OCCCC[C@H](C)Oc3ccc(NS(=O)(=O)c4ccc(Cl)cc4)cc3C(=O)N([C@@H](C)CO)C[C@@H]2C)cc1	-52.3	-4.1
Cc1noc(C)c1S(=O)(=O)N(C)C[C@@H]1OCCCC[C@H](C)Oc2ccc(NC(=O)C3CCCCC3)cc2C(=O)N([C@H](C)CO)C[C@@H]1C	-54.5	4.4
C[C@H]1CCCCO[C@H](CN(C)S(=O)(=O)c2ccc(F)cc2)[C@@H](C)CN([C@@H](C)CO)C(=O)c2cc(NC(=O)Nc3ccc4c(c3)OCO4)ccc2O1	-75.8	-1.0
C[C@@H]1CN([C@@H](C)CO)C(=O)c2cc(NC(=O)CCCCCC(=O)Nc3ccccc3N)ccc2O[C@@H]1CN(C)C(=O)Nc1ccc(C(F)(F)F)cc1	-28.6	.
CCC(=O)N1CC2(CN(Cc3ccc(Cl)cc3)C2)c2c(n(C)c3cc(OC)ccc23)[C@@H]1CO	-65.4	5.5
N#C[C@@H]1[C@H](c2ccc(C#Cc3ccc(F)cc3)cc2)[C@@H](CO)N1C(=O)Nc1ccc(F)cc1	-46.7	3.7
Cc1ccc(S(=O)(=O)N2C[C@@H]3N[C@H](C2)[C@@H]3c2ccc(-c3cccc(C)c3)cc2)cc1	-63.3	1.3
CC(C)NC(=O)Nc1cccc2c1O[C@@H](CN(C)S(=O)(=O)c1cccs1)[C@@H](C)CN([C@H](C)CO)C2=O	7.6	.
SMILES	Pf Dd2 growth	C diff HTS
O=C(Cc1ccccc1)N1CC(=O)N2[C@H](CO)[C@H](c3ccc(C#Cc4ccccc4)cc3)[C@H]2C1	-84.0*	-5.7
CCCN(C)C[C@@H]1Oc2cc(C#Cc3ccc(OC)cc3)ccc2S(=O)(=O)N([C@@H](C)CO)C[C@@H]1C	-85.1*	5.6
C[C@@H]1CN([C@H](C)CO)C(=O)c2cccc(NC(=O)CCCCCC(=O)Nc3ccccc3N)c2O[C@@H]1CN(C)Cc1ccc2c(c1)OCO2	-85.2*	1.1
C[C@@H]1CCCCO[C@H](CN(C)C)[C@@H](C)CN([C@@H](C)CO)C(=O)c2cc(NC(=O)NC3CCCCC3)ccc2O1	9.9	-0.2
Cc1noc(C)c1S(=O)(=O)Nc1ccc2c(c1)C(=O)N([C@@H](C)CO)C[C@H](C)[C@@H](CN(C)Cc1ccncc1)O2	14.2	0.9
Cc1ccc(S(=O)(=O)Nc2ccc3c(c2)C(=O)N([C@@H](C)CO)C[C@H](C)[C@H](CN(C)Cc2ccc(C(=O)Nc4ccccc4N)cc2)O3)cc1	-71.7	-5.9
C[C@H](CO)N1C[C@H](C)[C@@H](CN(C)S(=O)(=O)c2ccc(F)cc2)OCc2ccccc2-c2c(n(C)c3ccccc23)C1=O	-23.3	.
C[C@@H]1CN([C@@H](C)CO)C(=O)c2cccc(NC(=O)NC3CCCCC3)c2O[C@@H]1CN(C)Cc1ccc(C(=O)Nc2ccccc2N)cc1	-89.9*	.
O=C1C[C@@](C(=O)NCCN2CCOCC2)(c2ccc([N+](=O)[O-])cc2)[C@@H](c2ccc(CO)cc2I)N1CC12CC3CC(CC(C3)C1)C2	.	-6.5
COc1ccc2c3c(n(C)c2c1)[C@@H](CO)N(Cc1ccc(Cl)cc1)CC31CCN(CC2CC2)CC1	-90.7*	11.2
CCCNC(=O)N1CC2(CCN(C(=O)CN(C)C)CC2)c2c(n(C)c3cc(OC)ccc23)[C@H]1CO	-88.2*	-4.2
COc1ccc(-c2ccccc2[C@@H]2[C@H](C#N)N(C(=O)C3CCCC3)[C@H]2CO)cc1	13.5	5.6
Cc1ccc(-c2ccc3c(c2)O[C@@H](CN(C)Cc2cccnc2)[C@H](C)CN([C@@H](C)CO)S3(=O)=O)cc1	-81.0*	-14.0
COc1ccc(-c2ccccc2[C@H]2[C@@H](C#N)N(C(=O)NC(C)C)[C@H]2CO)cc1	-87.2*	-5.8
CCC(=O)N1CC2(CCN(Cc3ccc(Cl)cc3)CC2)c2c(n(C)c3cc(OC)ccc23)[C@H]1CO	-82.8*	-2.0
CN(C[C@@H]1N[C@H](CO)[C@H]1c1ccc(C2=CCCC2)cc1)C(=O)c1cccc(F)c1	-18.8	8.1
COCCNC[C@H]1[C@H](c2ccccc2)[C@H](CO)N1c1nc(C)c(C)s1	-24.8	7.0
CN(C)C(=O)c1cccc(-c2ccc3c(c2)[C@H]2[C@H](CCN2C(=O)C2CC2)[C@H](CO)N3)c1	-7.4	-2.9
N#Cc1ccc(-c2ccc3c(c2)[C@H]2[C@H](CCN2C(=O)c2ccncc2)[C@H](CO)N3)cc1	-9.8	-80.5*
CCCNC(=O)N(C)C[C@@H]1Oc2cc(C#CC3CC3)ccc2S(=O)(=O)N([C@@H](C)CO)C[C@H]1C	-8.7	-8.9
